# PubChem BioAssay (NCATS)
# “And” between values parts separate entries of the source, which are not always exact repeats. Identical values can stand only once. Records with an inconclusive call do not appear. Some structures have more than one record in an assay (separate samples or runs), and their calls can disagree. A number with no mark means an inactive call. The source made the active and inactive calls. Calls follow the shape of the dose curve; as a rule, active = well fitted inhibition curve with a large enough effect; inconclusive = small, poorly fitted or top-dose-only effect; inactive = flat fitted curve, though single readings scatter.
# Columns and labels:
# CRL-7250 = normal cell line; test: Cytotoxic Profiling of Annotated Libraries Using Quantitative High-Throughput Screening (AID 1296008); conditions: Five cell lines viability, CellTiter-Glo ATP luminescence, 48-72 h; max response: stronger effect = lower value; also: potency is read from the fitted curve at half-maximal effect
# How it was run: (§1)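 Compounds were pin-transferred onto cells and incubated 48 or 72 hr at 37 degree Celsius, 95% humidity. CellTiter-Glo was added, plates sat 10 min at room temperature, then ATP-coupled luminescence was imaged as the viability read-out.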
# HEK293 = test: as above; conditions: Five cell lines viability, CellTiter-Glo ATP luminescence, 48-72 h; max response: stronger effect = lower value
# How it was run: as §1
# HaCat [1] = test: as above; conditions: Five cell lines viability, CellTiter-Glo ATP luminescence, 48-72 h; max response: stronger effect = lower value
# How it was run: as §1
# NIH3T3 = test: as above; conditions: Five cell lines viability, CellTiter-Glo ATP luminescence, 48-72 h; max response: stronger effect = lower value
# How it was run: as §1
# HACAT [2] = test: qHTS assay to identify novel small-molecules to repurpose for Merkel cell carcinoma treatment (AID 1296009); conditions: MCC and control cell lines, CellTiter-Glo viability, 72 h; series mostly up to 44.8 µM
# How it was run: (§2)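 qHTS format: cells treated with library compounds in DMSO across 8 (NPC) or 11 (MIPE) concentrations. Readout after 72 hr at 37 degree celsius was CellTiter-Glo luminescence.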
# MCC-13 = test: as above; conditions: MCC and control cell lines, CellTiter-Glo viability, 72 h; series mostly up to 46 µM
# How it was run: as §2
# MCC-26 = test: as above; conditions: MCC and control cell lines, CellTiter-Glo viability, 72 h; series mostly up to 46 µM
# How it was run: as §2
# MKL-1 = test: as above; conditions: MCC and control cell lines, CellTiter-Glo viability, 72 h; series mostly up to 46 µM
# How it was run: as §2
# HEK293T = test: as above; conditions: MCC and control cell lines, CellTiter-Glo viability, 72 h; at 44.8 µM (top of the series) unless noted
# How it was run: as §2
# KB-3-1 = test: Cytotoxic Profiling of Annotated Libraries Using Quantitative High-Throughput Screening (AID 1296008); conditions: Five cell lines viability, CellTiter-Glo ATP luminescence, 48-72 h; max response: stronger effect = lower value; also: potency is read from the fitted curve at half-maximal effect
# How it was run: as §1
# % is scaled to controls: 0 for no effect and ±100 for the full control effect.
# Also: nearly all actives have a fitted effect of over 60% in size.
smiles,measurement,setting,value
CCC(C(=O)O)c1ccc(N2Cc3ccccc3C2=O)cc1 (stereo unspecified),max response,CRL-7250,-5.22%
same,max response,HEK293,-2.44%
same,outcome,HaCat [1],inactive
same,max response,NIH3T3,3.06%
same,Potency,HACAT [2],inactive
same,outcome,MCC-13,inactive
same,outcome,MCC-26,inactive
same,Potency,MKL-1,inactive
CC(C)[C@@H](CS(=O)(=O)C(C)C)N1C(=O)[C@@](C)(CC(=O)O)C[C@H](c2cccc(Cl)c2)[C@H]1c1ccc(Cl)cc1,Potency,CRL-7250,5.8 µM (active) and 1.86 µM (active)
same,Potency,HEK293,16.6 µM (active)
same,max response,HaCat [1],-29%
same,Potency,NIH3T3,6.51 µM (active) and 7.41 µM (active)
C=C1C[C@@]23CCC4[C@@](C)(CCC[C@@]4(C)C(=O)OC)C2CC[C@@H]1C3 (stereo partly specified),outcome,CRL-7250,inactive
same,outcome,HEK293,inactive
same,outcome,HaCat [1],inactive
same,max response,NIH3T3,0.656%
same,Potency,HACAT [2],inactive
same,outcome,HEK293T,inactive
CCN(Cc1cccnc1)C(=O)CN(c1ccc(OC)nc1)S(=O)(=O)c1ccccc1C,max response,CRL-7250,-4.21%
same,outcome,HEK293,inactive
same,outcome,HaCat [1],inactive
same,outcome,NIH3T3,inactive
same,Potency,HACAT [2],inactive
same,outcome,HEK293T,inactive
COc1cc2c(NC3CCN(CC4CCCCC4)CC3)nc(N3CCCN(C(C)C)CC3)nc2cc1OCCCN1CCCCC1,Potency,CRL-7250,4.61 µM (active)
same,Potency,HEK293,3.26 µM (active)
same,Potency,KB-3-1,3.66 µM (active)
COc1ccc(Oc2cc(C)c(-c3csc(NC(=O)c4ccncc4)n3)c(C)c2)cc1,Potency,CRL-7250,0.651 µM (active)
same,Potency,HEK293,0.326 µM (active)
same,Potency,KB-3-1,0.146 µM (active)
Cn1cncc1C(N)(c1ccc(Cl)cc1)c1ccc2c(c1)c(-c1cccc(Cl)c1)cc(=O)n2C (stereo unspecified),Potency,CRL-7250,23.1 µM (active)
same,Potency,HEK293,0.259 µM (active)
same,Potency,KB-3-1,16.4 µM (active)
O=C1NC(=O)C(c2cn3c4c(cccc24)CCC3)C1c1c[nH]c2ccccc12 (stereo unspecified),Potency,CRL-7250,5.8 µM (active)
same,Potency,HEK293,1.03 µM (active)
same,Potency,KB-3-1,1.3 µM (active)
Cc1ccc(C(=O)N(CCCN)C(c2oc3cc(Cl)ccc3c(=O)c2Cc2ccccc2)C(C)C)cc1 (stereo unspecified),max response,CRL-7250,-42.6%
same,max response,HEK293,-125%
same,Potency,KB-3-1,0.0065 µM (active)
CC(C)N(CCCCOCC(=O)NS(C)(=O)=O)c1cnc(-c2ccccc2)c(-c2ccccc2)n1,max response,CRL-7250,-11.5%
same,outcome,HEK293,inactive
same,outcome,HaCat [1],inactive
same,max response,NIH3T3,-0.443%
same,Potency,HACAT [2],inactive
same,outcome,HEK293T,inactive
Cc1cnc(Nc2ccc(F)cc2Cl)nc1-c1c[nH]c(C(=O)NC(CO)c2cccc(Cl)c2)c1 (stereo unspecified),max response,CRL-7250,-0.447%
same,Potency,HEK293,5.8 µM (active)
same,max response,KB-3-1,-9.44%
CCOCCOC(=O)/C=C/c1ccc(OC)cc1,max response,CRL-7250,-7.76%
same,outcome,HEK293,inactive
same,max response,HaCat [1],-19.2%
same,max response,NIH3T3,-3.67%
same,outcome,HEK293T,inactive
same,outcome,MCC-13,inactive
same,outcome,MCC-26,inactive
same,Potency,MKL-1,inactive
C[C@H]1Oc2cc(cnc2N)-c2c(nn(C)c2C#N)CN(C)C(=O)c2ccc(F)cc21,Potency,CRL-7250,0.0366 µM (active)
same,max response,HEK293,-113%
same,max response,HaCat [1],-103%
same,Potency,NIH3T3,13.2 µM (active)
same,max response,NIH3T3,-87.5%
CC(C)(C)c1cc(Br)cc([C@H](CC(=O)O)NC(=O)CNC(=O)c2cc(O)cc(NC3=NCC(O)CN3)c2)c1 (stereo partly specified),max response,CRL-7250,-6.62%
same,max response,HEK293,-3.62%
same,max response,KB-3-1,3.01%
CCCCCCOc1cc2c(cc1N(C)c1ncc(C(=O)O)cn1)C(C)(C)CCC2(C)C,max response,CRL-7250,4.99%
same,max response,HEK293,3.1%
same,outcome,HaCat [1],inactive
same,outcome,NIH3T3,inactive
same,Potency,HACAT [2],inactive
COc1cc(C2c3cc4c(c(O)c3CC(CO)C2C(=O)O)OCO4)cc(OC)c1O (stereo unspecified),Potency,CRL-7250,3.17 µM (active)
same,Potency,HEK293,2.24 µM (active)
same,Potency,KB-3-1,2 µM (active)
same,Potency,NIH3T3,2.82 µM (active)
CCc1cccc(CC)c1NC(=O)c1nn(C)c2c1CCc1cnc(Nc3ccc(C(=O)NC4CCN(C)CC4)cc3OC(F)(F)F)nc1-2,max response,CRL-7250,-0.147%
same,Potency,HEK293,1.78 µM (active)
same,Potency,KB-3-1,5.63 µM (active)
C=C(C(=O)OC)C1C(O)CC2(C)C(=O)CCC(O)(CO)C2C1O (stereo unspecified),outcome,CRL-7250,inactive
same,max response,HEK293,-2.27%
same,max response,KB-3-1,-0.746%
same,outcome,NIH3T3,inactive
CC1(C)CCCC2(C)C(C(=O)O)=CCC12 (stereo unspecified),max response,CRL-7250,-16.1%
same,max response,HEK293,-1.36%
same,max response,KB-3-1,-0.0594%
O=C(O)c1ccccc1NCCc1ccccc1,max response,CRL-7250,4.16%
same,max response,HEK293,1.97%
same,outcome,HaCat [1],inactive
same,max response,NIH3T3,2.83%
same,Potency,HACAT [2],inactive
same,outcome,MCC-13,inactive
same,outcome,MCC-26,inactive
same,Potency,MKL-1,inactive
COc1ccc(CC2C(=O)NC(C)C(=O)N(C)C3Cc4ccc(cc4)Oc4cc(ccc4OC4OC(CO)C(O)C(O)C4O)CC(C(=O)NC(C)C(=O)NC(C)C(=O)N2C)N(C)C3=O)cc1 (stereo unspecified),Potency,CRL-7250,0.0873 µM (active)
same,Potency,HEK293,0.0551 µM (active)
same,Potency,KB-3-1,0.138 µM (active)
Cc1cc(Nc2cc(N3CCN(C)CC3)nc(/C=C/c3ccccc3)n2)n[nH]1,Potency,CRL-7250,5.8 µM (active)
same,Potency,HEK293,3.66 µM (active)
same,Potency,KB-3-1,1.16 µM (active)
same,Potency,NIH3T3,2.31 µM (active)
CCC(C)C(=O)OC1CC(O)C23C4OCC5(C(O)CC2C1(C)C(O)O4)C3C(=O)CC1(C)C(c2ccoc2)CC2OC215 (stereo unspecified),Potency,CRL-7250,3.55 µM (active)
same,Potency,HEK293,2.52 µM (active)
same,Potency,KB-3-1,1.78 µM (active)
